Test results published in PubChem BioAssay (EPA / NIEHS).
Inconclusive results are not listed. Calls of active or inactive are those of the source. The calls were made as follows, unless noted: active = hit-call score of the fitted dose curve at least 0.9, where 1 is the maximum; inactive = score below 0.9.

Key:
[1] = target: Paired box protein Pax-6 (Homo sapiens) (UniProt P26367); assay: ATG_Pax6_CIS: Attagene CIS-FACTORIAL HepG2 Assay for human Paired Box 6 (PAX6) (AID 2282956); conditions: HepG2 CIS-FACTORIAL PAX6 reporter transcription, RNA readout; actives raise or lower the signal
Method in brief: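 Readout: reporter transcript fluorescence after RT-PCR and capillary electrophoresis. Cells: HepG2, transiently transfected with cis-regulated MRTUs. Exposure 24 h. Gain or loss of signal fitted bidirectionally relative to DMSO.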

[2] = ATG_PXRE_CIS: Attagene CIS-FACTORIAL HepG2 Assay for human Pregnane X Receptor Element (PXRE) (AID 2282957); conditions: HepG2 Attagene CIS-FACTORIAL PXRE reporter, mRNA; actives raise or lower the signal
Method in brief: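 Reporter transcripts under endogenous PXR-responsive cis-regulation quantified from total RNA of transfected HepG2 cells 24 h post-dosing, via RT-PCR with fluorescent primer extension and capillary electrophoresis. Gain or loss of signal fitted against DMSO baseline.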

[3] = ATG_PPRE_CIS: Attagene CIS-FACTORIAL HepG2 Assay for human Peroxisome Proliferator-activated Response Element (PPRE) (AID 2282958); conditions: HepG2 PPRE cis-element reporter, Attagene transcription factor profiling; actives raise or lower the signal
Method in brief: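 HepG2 cells transiently transfected with multiplexed cis-element reporter units measure endogenous transcription factor activity. After 24 h compound exposure, reporter mRNA is quantified by RT-PCR, 6-FAM labeling, HpaI digestion and capillary electrophoresis; bidirectional fits are made against DMSO baseline.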

[4] = ATG_RORE_CIS: Attagene CIS-FACTORIAL HepG2 Assay for human RAR-related Orphan Receptor Element (RORE) (AID 2282959); conditions: HepG2 Attagene cis-factorial RORE reporter, mRNA; actives raise or lower the signal
Method in brief: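 HepG2 cells transiently transfected with multiple cis-element reporter transcription units, exposed to chemical for 24 h. Reporter mRNA quantified by RT-PCR, 6-FAM primer-extension labeling, HpaI digestion and capillary electrophoresis; bidirectional fit versus DMSO baseline.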

[5] = ATG_Sox_CIS: Attagene CIS-FACTORIAL HepG2 Assay for human SRY-box transcription factor (SOX) (AID 2282960); conditions: HepG2 Attagene cis-factorial SOX reporter, mRNA; actives raise or lower the signal
Method in brief: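 HepG2 cells transiently transfected with cis-element-driven multiple reporter transcription units, dosed 24 h; reporter mRNA measured by RT-PCR, FAM labelling, HpaI digestion and capillary electrophoresis. Bidirectional fit versus DMSO baseline.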

[6] = target: Transcription factor Sp1 (Homo sapiens) (UniProt P08047); assay: ATG_Sp1_CIS: Attagene CIS-FACTORIAL HepG2 Assay for human Specificity Protein 1 (Sp1) (AID 2282961); conditions: HepG2 Sp1 cis-reporter transcription, actives raise or lower the signal
Method in brief: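 HepG2 cells transiently transfected with multiple reporter transcription units driven by cis-regulatory elements; Sp1-responsive reporter mRNA measured 24 h after dosing by RT-PCR and capillary electrophoresis fluorescence, fitted bidirectionally against DMSO baseline.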

[7] = ATG_SREBP_CIS: Attagene CIS-FACTORIAL HepG2 Assay for human Sterol Regulatory Element Binding (SREBP) (AID 2282962); conditions: HepG2 Attagene cis-factorial SREBP reporter, mRNA; actives raise or lower the signal
Method in brief: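 Readout: fluorescent reporter-transcript peaks resolved by capillary electrophoresis after RT-PCR. Cells were human HepG2 carrying transfected cis-promoter reporter constructs, dosed for 24 h. Gain or loss of signal was fitted against DMSO controls.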

[8] = target: Signal transducer and activator of transcription 3 (Homo sapiens) (UniProt P40763); assay: ATG_STAT3_CIS: Attagene CIS-FACTORIAL HepG2 Assay for human Signal Transducer and Activator of Transcription 3 (STAT3) (AID 2282963); conditions: HepG2, Attagene cis-factorial STAT3 reporter transcription; actives raise or lower the signal
Method in brief: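 Fluorescence intensity of 6-FAM-labelled reporter fragments, separated by capillary electrophoresis after RT-PCR, gave the signal. Cells were HepG2 transfected with cis-element reporter units and treated 24 h; fitting was bidirectional relative to DMSO.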

[9] = ATG_TA_CIS: Attagene CIS-FACTORIAL HepG2 Assay for human TA Basal Promoter (AID 2282964); conditions: HepG2 Attagene CIS-factorial TA basal promoter reporter; actives raise or lower the signal
Method in brief: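 Transfected HepG2, 24 h compound exposure; RNA → RT-PCR → FAM primer extension → HpaI cut → CE fluorescence. Gain/loss-of-signal fitted against DMSO negative control. Background-control readout.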

[10] = ATG_TCF_b_cat_CIS: Attagene CIS-FACTORIAL HepG2 Assay for human T-Cell-Factor with beta-catenin (TCF/b-cat) (AID 2282965); conditions: HepG2 TCF/beta-catenin cis-reporter transcription, actives raise or lower the signal
Method in brief: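 HepG2, transient MRTU transfection, cis-element-driven reporters (endogenous TFs). 24 h compound exposure. Readout: reporter mRNA by RT-PCR + 6-FAM primer extension, HpaI digest, capillary electrophoresis. Gain/loss fit vs DMSO baseline.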

[11] = ATG_TAL_CIS: Attagene CIS-FACTORIAL HepG2 Assay for human TAL Basal Promoter (AID 2282966); conditions: HepG2 Attagene cis-factorial TAL promoter reporter; actives raise or lower the signal;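 also: background control endpoint measuring basal TAL promoter reporter mRNA not a specific factor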
Method in brief: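 Background-control endpoint: basal TAL promoter reporter transcripts in transiently transfected HepG2, measured 24 h after dosing. Read-out by RT-PCR with fluorescent primer extension and capillary electrophoresis; gain or loss of signal fitted relative to DMSO.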

[12] = ATG_TGFb_CIS: Attagene CIS-FACTORIAL HepG2 Assay for human Transforming Growth Factor (TGF) (AID 2282967); conditions: HepG2 Attagene CIS TGFb reporter, mRNA transcription; actives raise or lower the signal
Method in brief: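 Readout: fluorescently labeled reporter cDNA fragments resolved by capillary electrophoresis after RT-PCR. Transfected HepG2 cells dosed for 24 h; endogenous TF activity at TGFB1-linked cis element; gain or loss fitted relative to DMSO.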

[13] = ATG_VDRE_CIS: Attagene CIS-FACTORIAL HepG2 Assay for human Vitamin D Receptor Element (VDRE) (AID 2282968); conditions: HepG2 VDRE cis-reporter transcription, actives raise or lower the signal
Method in brief: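 Compounds were applied for 24 h to HepG2 cells transfected with promoter-regulated reporter units. Total RNA was reverse-transcribed, and reporter amplicons were fluorescently labelled and sized by capillary electrophoresis.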

[14] = target: Nuclear receptor subfamily 1 group I member 3 (Homo sapiens) (UniProt Q14994); assay: ATG_CAR_TRANS: Attagene TRANS-FACTORIAL HepG2 Assay for human Constitutive Androstane Receptor (CAR) (AID 2282969; active = hit-call score of the fitted dose curve at least 0.9, where 1 is the maximum;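 also: activators raise reporter mRNA above DMSO so AC50 marks induction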); conditions: HepG2 Attagene TRANS-FACTORIAL CAR reporter
Method in brief: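 Transiently transfected HepG2, multiplex TRANS reporters (CAR-Gal4 chimera driving GAL4-UAS reporter). 24 h dosing. Readout: reporter transcript by RT-PCR + capillary electrophoresis, fluorescence intensity; positive direction vs DMSO.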

[15] = target: X-box-binding protein 1 (Homo sapiens) (UniProt P17861); assay: ATG_Xbp1_CIS: Attagene CIS-FACTORIAL HepG2 Assay for human X-box Binding Protein 1 (XBP1) (AID 2282972); conditions: HepG2 XBP1 cis-element reporter, Attagene multiplex; actives raise or lower the signal
Method in brief: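 Read-out: fluorescent reporter mRNA fragments resolved by capillary electrophoresis after RT-PCR. Human HepG2 liver cells carried transfected cis-promoter reporter units and were exposed to chemicals for 24 hours. Gain or loss of signal fitted relative to DMSO baseline.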

[16] = ATG_M_19_TRANS: Attagene TRANS-FACTORIAL HepG2 Assay for M19 Transcription Factor (Internal Marker) (AID 2282974; active = hit-call score of the fitted dose curve at least 0.9, where 1 is the maximum); conditions: HepG2 Attagene TRANS-FACTORIAL M19 internal marker reporter
Method in brief: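 HepG2 cells transiently transfected with multiple GAL4-UAS reporter transcription units were exposed to chemicals for 24 h. Reporter mRNA was read by RT-PCR, 6-FAM primer extension, HpaI digestion and capillary electrophoresis; gain of signal fitted relative to DMSO.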

[17] = ATG_GAL4_TRANS: Attagene TRANS-FACTORIAL HepG2 Assay for GAL4 (Internal Marker) (AID 2282976; active = hit-call score of the fitted dose curve at least 0.9, where 1 is the maximum); conditions: HepG2 Attagene TRANS GAL4 internal marker reporter
Method in brief: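 In transfected human HepG2 liver cells dosed 24 h, GAL4 reporter mRNA serves as a baseline marker. Detection by RT-PCR with fluorescent capillary electrophoresis, activity fitted upward relative to DMSO.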

[18] = target: Glucocorticoid receptor (Homo sapiens) (UniProt P04150); assay: ATG_GR_TRANS: Attagene TRANS-FACTORIAL HepG2 Assay for human Glucocorticoid Receptor (GR) (AID 2282978; active = hit-call score of the fitted dose curve at least 0.9, where 1 is the maximum;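 also: activators score as hits since higher reporter transcript over DMSO is fitted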); conditions: HepG2 Attagene TRANS GR reporter, mRNA transcription
Method in brief: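 HepG2 cells transiently transfected with multiplexed reporter units in which chimeric NR-GAL4 proteins drive GAL4-UAS reporters; 24 h compound exposure. Reporter mRNA measured by RT-PCR, 6-FAM labelling, HpaI digestion and capillary electrophoresis; gain-of-signal fitted versus DMSO.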

[19] = target: Steroid hormone receptor ERR1 (Homo sapiens) (UniProt P11474); assay: ATG_ERRa_TRANS: Attagene TRANS-FACTORIAL HepG2 Assay for human Estrogen-Related Receptor alpha (ERRa) (AID 2282971; active = hit-call score of the fitted dose curve at least 0.9, where 1 is the maximum); conditions: HepG2 Attagene TRANS reporter, ERRa transactivation
Method in brief: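 Reporter transcripts from ERRa-Gal4 chimera activity measured in transiently transfected human HepG2 cells 24 hours after dosing, using RT-PCR with 6-FAM primer extension, HpaI digestion and capillary electrophoresis; DMSO is baseline.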

[20] = target: Estrogen-related receptor gamma (Homo sapiens) (UniProt P62508); assay: ATG_ERRg_TRANS: Attagene TRANS-FACTORIAL HepG2 Assay for human Estrogen-Related Receptor gamma (ERRg) (AID 2282977; active = hit-call score of the fitted dose curve at least 0.9, where 1 is the maximum;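 also: hits increase reporter signal over DMSO so potencies reflect activators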); conditions: HepG2 Attagene TRANS reporter, ERRg transactivation
Method in brief: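 Induction of reporter transcripts through a chimeric NR-Gal4 protein is quantified in transfected human HepG2 liver cells after 24 h chemical exposure, using RT-PCR with capillary electrophoresis detection and DMSO as baseline.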

Measured: AC50

X-box-binding protein 1 (Homo sapiens), sequence (P17861 whole entry, looked up, the tested form may be a part): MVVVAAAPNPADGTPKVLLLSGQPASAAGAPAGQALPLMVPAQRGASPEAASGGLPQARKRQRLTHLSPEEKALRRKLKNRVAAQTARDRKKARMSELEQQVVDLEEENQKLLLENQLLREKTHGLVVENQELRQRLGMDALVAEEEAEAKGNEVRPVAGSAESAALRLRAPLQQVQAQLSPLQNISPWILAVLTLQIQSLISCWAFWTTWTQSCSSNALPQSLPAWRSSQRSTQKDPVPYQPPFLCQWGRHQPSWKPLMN
Estrogen-related receptor gamma (Homo sapiens), sequence (P62508 whole entry, looked up, the tested form may be a part): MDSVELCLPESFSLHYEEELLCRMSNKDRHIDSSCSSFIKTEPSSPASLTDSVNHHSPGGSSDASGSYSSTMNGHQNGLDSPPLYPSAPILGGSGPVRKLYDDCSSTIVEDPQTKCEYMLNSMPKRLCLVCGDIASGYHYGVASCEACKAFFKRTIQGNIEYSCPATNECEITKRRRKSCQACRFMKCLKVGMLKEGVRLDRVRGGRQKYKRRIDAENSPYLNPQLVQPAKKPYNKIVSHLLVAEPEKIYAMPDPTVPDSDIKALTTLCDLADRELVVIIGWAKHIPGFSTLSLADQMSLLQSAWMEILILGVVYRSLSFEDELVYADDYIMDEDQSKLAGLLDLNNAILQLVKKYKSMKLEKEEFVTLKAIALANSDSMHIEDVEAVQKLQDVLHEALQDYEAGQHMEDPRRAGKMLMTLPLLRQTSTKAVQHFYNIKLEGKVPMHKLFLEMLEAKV
Glucocorticoid receptor (Homo sapiens), sequence (P04150 whole entry, looked up, the tested form may be a part): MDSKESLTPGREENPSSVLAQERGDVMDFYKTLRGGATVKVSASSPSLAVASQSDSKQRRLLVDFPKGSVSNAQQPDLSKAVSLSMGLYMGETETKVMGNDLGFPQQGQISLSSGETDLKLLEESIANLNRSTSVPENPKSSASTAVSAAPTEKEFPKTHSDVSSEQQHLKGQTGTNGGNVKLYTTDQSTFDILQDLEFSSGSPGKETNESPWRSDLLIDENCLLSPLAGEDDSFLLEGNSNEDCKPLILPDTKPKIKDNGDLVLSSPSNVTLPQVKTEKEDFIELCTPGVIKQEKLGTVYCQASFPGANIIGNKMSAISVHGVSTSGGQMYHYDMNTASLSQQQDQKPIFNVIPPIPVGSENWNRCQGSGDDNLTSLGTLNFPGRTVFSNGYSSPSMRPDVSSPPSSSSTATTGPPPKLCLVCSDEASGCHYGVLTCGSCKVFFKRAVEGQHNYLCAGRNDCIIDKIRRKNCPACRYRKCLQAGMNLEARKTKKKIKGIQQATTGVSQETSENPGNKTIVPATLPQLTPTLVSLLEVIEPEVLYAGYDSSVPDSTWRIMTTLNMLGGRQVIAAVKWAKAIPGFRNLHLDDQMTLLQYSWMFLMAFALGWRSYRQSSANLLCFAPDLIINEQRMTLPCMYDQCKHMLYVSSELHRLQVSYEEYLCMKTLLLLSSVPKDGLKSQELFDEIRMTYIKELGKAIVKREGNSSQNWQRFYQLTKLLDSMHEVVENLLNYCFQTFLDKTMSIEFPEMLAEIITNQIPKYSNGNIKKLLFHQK
Paired box protein Pax-6 (Homo sapiens), sequence (P26367 whole entry, looked up): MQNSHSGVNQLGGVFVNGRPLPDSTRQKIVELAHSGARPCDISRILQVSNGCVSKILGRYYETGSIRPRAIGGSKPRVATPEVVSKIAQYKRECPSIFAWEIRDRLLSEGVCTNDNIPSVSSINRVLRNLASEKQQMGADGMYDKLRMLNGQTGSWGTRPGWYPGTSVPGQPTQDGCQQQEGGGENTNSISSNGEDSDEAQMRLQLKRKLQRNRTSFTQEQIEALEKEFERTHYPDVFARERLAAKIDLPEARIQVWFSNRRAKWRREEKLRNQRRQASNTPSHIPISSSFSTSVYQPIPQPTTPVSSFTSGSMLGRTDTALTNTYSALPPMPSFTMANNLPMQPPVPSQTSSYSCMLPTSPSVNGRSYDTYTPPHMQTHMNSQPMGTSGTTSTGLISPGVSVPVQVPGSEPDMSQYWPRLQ
Steroid hormone receptor ERR1 (Homo sapiens), sequence (P11474 whole entry, looked up, the tested form may be a part): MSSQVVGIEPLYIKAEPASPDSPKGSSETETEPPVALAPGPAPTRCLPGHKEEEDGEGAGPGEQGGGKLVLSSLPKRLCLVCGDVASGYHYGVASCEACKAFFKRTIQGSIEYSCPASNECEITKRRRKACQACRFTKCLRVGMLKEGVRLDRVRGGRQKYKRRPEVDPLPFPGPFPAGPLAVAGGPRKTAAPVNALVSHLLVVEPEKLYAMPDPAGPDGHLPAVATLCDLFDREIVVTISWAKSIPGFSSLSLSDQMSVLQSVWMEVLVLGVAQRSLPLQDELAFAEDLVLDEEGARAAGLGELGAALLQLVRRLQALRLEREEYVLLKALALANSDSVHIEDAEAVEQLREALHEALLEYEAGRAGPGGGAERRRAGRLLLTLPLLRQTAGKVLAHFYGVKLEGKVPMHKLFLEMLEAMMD
Transcription factor Sp1 (Homo sapiens), sequence (P08047 whole entry, looked up): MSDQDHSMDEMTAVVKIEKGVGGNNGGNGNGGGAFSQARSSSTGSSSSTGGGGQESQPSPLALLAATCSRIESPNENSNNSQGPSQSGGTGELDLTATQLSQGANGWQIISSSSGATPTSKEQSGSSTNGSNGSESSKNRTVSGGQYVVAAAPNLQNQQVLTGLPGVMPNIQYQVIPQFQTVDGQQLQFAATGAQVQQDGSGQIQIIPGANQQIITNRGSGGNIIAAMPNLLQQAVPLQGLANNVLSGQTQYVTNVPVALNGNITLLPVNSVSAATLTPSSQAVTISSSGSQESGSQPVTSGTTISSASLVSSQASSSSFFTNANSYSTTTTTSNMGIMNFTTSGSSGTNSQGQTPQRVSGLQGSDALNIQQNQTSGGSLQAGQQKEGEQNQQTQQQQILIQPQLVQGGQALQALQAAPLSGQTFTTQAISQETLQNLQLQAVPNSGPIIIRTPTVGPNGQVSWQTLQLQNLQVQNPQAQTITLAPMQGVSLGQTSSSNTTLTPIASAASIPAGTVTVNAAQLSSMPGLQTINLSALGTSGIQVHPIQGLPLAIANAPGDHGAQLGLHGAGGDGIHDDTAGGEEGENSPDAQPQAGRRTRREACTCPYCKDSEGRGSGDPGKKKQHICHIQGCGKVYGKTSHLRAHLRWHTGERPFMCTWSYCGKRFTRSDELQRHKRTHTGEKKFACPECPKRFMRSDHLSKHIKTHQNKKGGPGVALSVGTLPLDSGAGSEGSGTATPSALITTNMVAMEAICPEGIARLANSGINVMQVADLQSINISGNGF
Nuclear receptor subfamily 1 group I member 3 (Homo sapiens), sequence (Q14994 whole entry, looked up, the tested form may be a part): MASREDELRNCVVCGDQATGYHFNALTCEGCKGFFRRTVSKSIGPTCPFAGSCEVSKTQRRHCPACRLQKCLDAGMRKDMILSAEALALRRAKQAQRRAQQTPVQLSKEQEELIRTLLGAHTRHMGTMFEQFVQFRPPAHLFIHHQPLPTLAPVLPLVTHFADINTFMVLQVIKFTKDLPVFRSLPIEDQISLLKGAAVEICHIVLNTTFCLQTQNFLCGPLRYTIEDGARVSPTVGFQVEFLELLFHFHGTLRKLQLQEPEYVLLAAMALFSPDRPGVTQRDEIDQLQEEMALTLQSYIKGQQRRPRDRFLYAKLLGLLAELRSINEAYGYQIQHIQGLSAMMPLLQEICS
Signal transducer and activator of transcription 3 (Homo sapiens), sequence (P40763 whole entry, looked up, the tested form may be a part): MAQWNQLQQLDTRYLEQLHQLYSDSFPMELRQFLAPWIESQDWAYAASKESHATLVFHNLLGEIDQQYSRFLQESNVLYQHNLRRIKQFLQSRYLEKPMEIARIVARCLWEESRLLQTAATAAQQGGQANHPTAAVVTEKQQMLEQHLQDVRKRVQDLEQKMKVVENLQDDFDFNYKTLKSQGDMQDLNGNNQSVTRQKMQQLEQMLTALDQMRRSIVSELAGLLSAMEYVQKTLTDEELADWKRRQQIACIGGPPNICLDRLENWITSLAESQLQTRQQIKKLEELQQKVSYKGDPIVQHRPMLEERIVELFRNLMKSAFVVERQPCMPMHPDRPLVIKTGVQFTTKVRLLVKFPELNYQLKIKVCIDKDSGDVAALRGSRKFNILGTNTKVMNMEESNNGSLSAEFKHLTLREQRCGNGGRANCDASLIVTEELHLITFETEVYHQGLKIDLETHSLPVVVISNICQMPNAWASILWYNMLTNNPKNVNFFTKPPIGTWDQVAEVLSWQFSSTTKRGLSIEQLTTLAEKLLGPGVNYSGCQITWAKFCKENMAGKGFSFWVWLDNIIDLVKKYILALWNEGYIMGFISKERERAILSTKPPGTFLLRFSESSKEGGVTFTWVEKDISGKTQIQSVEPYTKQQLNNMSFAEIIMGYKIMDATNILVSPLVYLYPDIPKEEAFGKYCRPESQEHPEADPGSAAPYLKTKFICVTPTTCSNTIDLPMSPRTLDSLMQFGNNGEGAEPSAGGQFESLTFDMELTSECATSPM

CCCCCCCCc1ccc(S(=O)(=O)O)cc1
inactive: [2] | [3] | [4] | [5] | [8] | [9] | [10] | [11] | [12] | [13] | [14] | [15] | [16] | [17] | [18]
active: [1] 19.7 µM | [6] 186 µM | [7] 159 µM

Cc1c(Cl)cccc1[N+](=O)[O-]
inactive: [1] | [2] | [3] | [4] | [5] | [6] | [7] | [8] | [9] | [10] | [11] | [12] | [13] | [15] | [16]

CC1=C(Br)C(=O)C(Br)=C/C1=C(/c1ccccc1S(=O)(=O)O)c1cc(Br)c(O)c(Br)c1C
active: [2] 26.2 µM | [13] 40.8 µM
inactive: [1] | [3] | [4] | [5] | [6] | [7] | [8] | [9] | [10] | [11] | [12] | [15] | [16] | [17] | [18]

COc1cccc(OC)c1O
inactive: [1] | [3] | [4] | [5] | [6] | [7] | [8] | [9] | [10] | [11] | [12] | [13] | [14] | [15]
active: [2] 27 µM

CCC(C)c1cc([N+](=O)[O-])cc([N+](=O)[O-])c1OC(=O)OC(C)C (stereo unspecified)
active: [1] 25.9 µM | [2] 0.731 µM | [5] 25.3 µM | [7] 25.1 µM | [8] 100 µM | [12] 100 µM | [13] 0.705 µM | [15] 24.3 µM
inactive: [3] | [4] | [6] | [9] | [10] | [11] | [14] | [19] | [16] | [20]

O=C(O)CNc1ccccc1
active: [2] 19.2 µM
inactive: [1] | [3] | [4] | [5] | [6] | [7] | [8] | [9] | [10] | [11] | [12] | [13] | [14] | [19] | [15] | [20] | [18]

CSCCC=O
inactive: [1] | [3] | [4] | [5] | [6] | [7] | [8] | [9] | [10] | [12] | [13] | [14] | [19] | [17] | [20]
active: [2] 10.9 µM

CCCCCCCCSCCO
active: [2] 25 µM
inactive: [1] | [3] | [4] | [5] | [6] | [7] | [8] | [9] | [10] | [11] | [12] | [15] | [18]
